Reference: the supplement of paper PMC10338343
± gives the standard deviation.

System: MILI (PIWIL2) piRISC loaded with L1MC piRNA (26 nt)
Assay: pre-steady-state target cleavage rate (min^-1); guide: L1MC piRNA 5'p-UAACUAAAUACUAUGCAAGCUGUAGG; MIWI and MILI are mouse PIWI proteins and EfPiwi is from a freshwater sponge; tags in brackets are library labels; higher = faster piRNA-guided slicing of the target
Conditions: auxiliary factor: 500 nM mouse GTSF1
Procedure, shortened: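 Reactions were run for 0–8 or 0–960 min at 33 °C in HEPES–potassium acetate buffer, combining 1 nM active affinity-purified piRISC with one synthetic guide, […] transcribed, DNA-blocked target RNA library and, in some cases, 500 nM GTSF1 partner protein. Sequencing of uncleaved targets followed, with normalisation to depth and to weakly complementary targets. Three trials were pooled, k3 was capped at 0.0001 min^-1, and the pre-steady-state cleavage rate was taken from a burst-and-steady-state fit.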
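Further: 1 nM active piRISC with 0.1 nM target library at 33 °C single turnover.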

Sequence | pre-steady-state target cleavage rate
UCCUCCUUGAGCUUGCAUAGUAUUUAGUUA | 0.216 ± 0.018
UCCUGGUACACCUAGCAUAGUAUUUAGUUA | 0.201 ± 0.044
UCCUGGAUCACCUUGCAUAGUAAUUAGUUA | 0.198 ± 0.03
UCCUGGAUCAGCUUGCAUAGUAUUUACAAA | 0.105 ± 0.021
UCCUGGUACAGCUUGCAUAGUAAUUUAGUUA | 0.186 ± 0.025
UCCUGCUUACAGCUUGCAUAGUAUUUAGUUA | 0.451 ± 0.043
UCCUCCUACAGCUUGCAUAGUAUCUUAGUUA | 0.285 ± 0.022
UCCUGGAUCAGCUUGCAUAGUAUGUUAGUUA | 0.199 ± 0.017
UCCUCCUACAGCUUGCUUUGUAUUUAGUUA | 0.18 ± 0.017
UCCUGCUUCAGCUUGCAUAGUAUUUAGUAA | 0.224 ± 0.025
UCCUGCUACAGCUUGCUUAGUUUUUAGUUA | 0.0712 ± 0.011
UCCUGGAACAACUUGCAUAGUAUUUAGUUA | 0.262 ± 0.022
UCCUCCUACUGCUUGCAUAGUAUUAAGUUA | 0.15 ± 0.018
UCCUGGUAAGCUUGCAUAGUAUUUAGUUA | 0.273 ± 0.017
UCCUGCUACAGCUUCCAUUGUAUUUAGUUA | 0.157 ± 0.029
UCCUGGAUCAGCAUGCAUAGUAUUAAGUUA | 0.24 ± 0.012
